Inconclusive results are not listed. The source made the active and inactive calls. How the source made its calls, unless noted: active means hit-call score of the fitted dose curve at least 0.9, where 1 is the maximum; inactive means score below 0.9.

The nature of test [1]: ATG_RORE_CIS: Attagene CIS-FACTORIAL HepG2 Assay for human RAR-related Orphan Receptor Element (RORE) (AID 2282959). As to conditions: HepG2 Attagene cis-factorial RORE reporter, mRNA; actives raise or lower the signal. Put shortly: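 HepG2 cells carrying transiently transfected cis-regulated reporter units; RORE-driven reporter mRNA quantified 24 h post-dosing by RT-PCR, 6-FAM primer extension, HpaI digestion and capillary electrophoresis. Bidirectional fit versus DMSO.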

A short description of test [2]: ATG_Sox_CIS: Attagene CIS-FACTORIAL HepG2 Assay for human SRY-box transcription factor (SOX) (AID 2282960). To be noted: HepG2 Attagene cis-factorial SOX reporter, mRNA; actives raise or lower the signal. Put shortly: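 HepG2 cells transiently transfected with multiple cis-regulated reporter units, then dosed for 24 h. Reporter mRNA quantified by RT-PCR, fluorescent labelling, HpaI digestion and capillary electrophoresis; bidirectional fit versus DMSO.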

The target of test [3] is Transcription factor Sp1 (Homo sapiens) (UniProt P08047). Description: ATG_Sp1_CIS: Attagene CIS-FACTORIAL HepG2 Assay for human Specificity Protein 1 (Sp1) (AID 2282961). To be noted: HepG2 Sp1 cis-reporter transcription, actives raise or lower the signal. Put shortly:
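HepG2 cells transiently transfected with multiplexed cis-regulated reporter constructs, chemical exposure 24 h. Reporter mRNA quantified by RT-PCR with capillary electrophoresis; bidirectional fit relative to DMSO.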

The nature of test [4]: ATG_SREBP_CIS: Attagene CIS-FACTORIAL HepG2 Assay for human Sterol Regulatory Element Binding (SREBP) (AID 2282962). To be noted: HepG2 Attagene cis-factorial SREBP reporter, mRNA; actives raise or lower the signal. Put shortly:
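HepG2 cells transiently transfected with multiplexed cis-promoter reporter units sensing endogenous transcription factors; reporter mRNA measured 24 h after dosing by RT-PCR, 6-FAM labeling, HpaI digestion and capillary electrophoresis. Bidirectional fit versus DMSO.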

Test [5] deals with Signal transducer and activator of transcription 3 (Homo sapiens) (UniProt P40763). The test can be described thus: ATG_STAT3_CIS: Attagene CIS-FACTORIAL HepG2 Assay for human Signal Transducer and Activator of Transcription 3 (STAT3) (AID 2282963). As to conditions: HepG2, Attagene cis-factorial STAT3 reporter transcription; actives raise or lower the signal. Put shortly: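 Transcript-level reporter assay. HepG2 transient MRTU transfection, 24 h exposure, fluorescence detection after RT-PCR and CE; DMSO baseline.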
Signal transducer and activator of transcription 3 (Homo sapiens), sequence (P40763 whole entry, looked up): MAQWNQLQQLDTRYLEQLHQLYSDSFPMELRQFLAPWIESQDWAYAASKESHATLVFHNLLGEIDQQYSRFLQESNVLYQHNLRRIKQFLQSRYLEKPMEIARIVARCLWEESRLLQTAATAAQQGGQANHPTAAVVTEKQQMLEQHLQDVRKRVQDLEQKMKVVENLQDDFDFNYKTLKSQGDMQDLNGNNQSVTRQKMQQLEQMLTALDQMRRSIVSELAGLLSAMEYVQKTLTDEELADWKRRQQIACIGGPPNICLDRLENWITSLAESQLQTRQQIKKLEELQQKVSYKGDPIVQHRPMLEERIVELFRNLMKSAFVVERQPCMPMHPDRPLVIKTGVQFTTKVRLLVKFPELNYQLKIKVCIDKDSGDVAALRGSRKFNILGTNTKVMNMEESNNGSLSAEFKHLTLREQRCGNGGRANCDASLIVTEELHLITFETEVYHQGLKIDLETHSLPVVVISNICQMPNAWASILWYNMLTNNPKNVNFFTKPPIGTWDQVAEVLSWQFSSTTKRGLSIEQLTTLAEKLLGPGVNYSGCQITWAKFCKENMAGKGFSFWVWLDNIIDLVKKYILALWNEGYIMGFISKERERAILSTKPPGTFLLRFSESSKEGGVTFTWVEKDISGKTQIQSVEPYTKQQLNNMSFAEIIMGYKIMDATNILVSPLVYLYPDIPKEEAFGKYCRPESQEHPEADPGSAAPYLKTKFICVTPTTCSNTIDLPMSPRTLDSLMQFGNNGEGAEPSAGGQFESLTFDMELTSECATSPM

Test [6] is described as follows: ATG_TA_CIS: Attagene CIS-FACTORIAL HepG2 Assay for human TA Basal Promoter (AID 2282964). As to conditions: HepG2 Attagene CIS-factorial TA basal promoter reporter; actives raise or lower the signal. Put shortly:
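Fluorescence from labelled RT-PCR reporter fragments, separated by capillary electrophoresis, gives the signal. Cells: HepG2 transiently carrying multiple reporter units, 24 h chemical dosing. Gain or loss relative to DMSO.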

Test [7] is described as follows: ATG_TAL_CIS: Attagene CIS-FACTORIAL HepG2 Assay for human TAL Basal Promoter (AID 2282966).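 Further: background control endpoint measuring basal TAL promoter reporter mRNA not a specific factor.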 To be noted: HepG2 Attagene cis-factorial TAL promoter reporter; actives raise or lower the signal. Put shortly:
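In this cell-based multiplex, HepG2 liver cells bearing cis-promoter reporter constructs are dosed for 24 hours. Total RNA is reverse-transcribed and amplified, labelled fragments are sized by capillary electrophoresis, and signal changes are fitted bidirectionally versus DMSO.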

Test [8] can be described thus: ATG_TGFb_CIS: Attagene CIS-FACTORIAL HepG2 Assay for human Transforming Growth Factor (TGF) (AID 2282967). To be noted: HepG2 Attagene CIS TGFb reporter, mRNA transcription; actives raise or lower the signal. Put shortly:
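Bidirectional fitting relative to DMSO gave the endpoint. Underlying data: reporter mRNA from HepG2 cells carrying transiently transfected cis-regulated reporter constructs, harvested 24 h after dosing and analyzed by RT-PCR and capillary electrophoresis.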

The nature of test [9]: ATG_VDRE_CIS: Attagene CIS-FACTORIAL HepG2 Assay for human Vitamin D Receptor Element (VDRE) (AID 2282968). As to conditions: HepG2 VDRE cis-reporter transcription, actives raise or lower the signal. Put shortly: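 RT-PCR/CE readout of reporter mRNA; HepG2, transient transfection, 24 h dosing; DMSO baseline; bidirectional analysis.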
Test [10] concerns the target Nuclear receptor subfamily 1 group I member 3 (Homo sapiens) (UniProt Q14994). The test can be described thus: ATG_CAR_TRANS: Attagene TRANS-FACTORIAL HepG2 Assay for human Constitutive Androstane Receptor (CAR) (AID 2282969; active means hit-call score of the fitted dose curve at least 0.9, where 1 is the maximum;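 further: activators raise reporter mRNA above DMSO so AC50 marks induction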). As to conditions: HepG2 Attagene TRANS-FACTORIAL CAR reporter. Put shortly: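 HepG2 cells transiently transfected with multiplexed GAL4-UAS reporter units expressing chimeric NR-Gal4 proteins; compound exposure 24 h. Reporter mRNA measured by RT-PCR, 6-FAM labelling, HpaI digestion and capillary electrophoresis; gain-of-signal fitted against DMSO baseline.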

The target in test [11] is X-box-binding protein 1 (Homo sapiens) (UniProt P17861). The test can be described thus: ATG_Xbp1_CIS: Attagene CIS-FACTORIAL HepG2 Assay for human X-box Binding Protein 1 (XBP1) (AID 2282972). As to conditions: HepG2 XBP1 cis-element reporter, Attagene multiplex; actives raise or lower the signal. Put shortly: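 HepG2 cells transiently transfected with multiple cis-element reporter units report endogenous TF activity; 24 h exposure, then reporter mRNA measured by RT-PCR, 6-FAM labelling, HpaI digestion and capillary electrophoresis. Bidirectional fitting versus DMSO.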
X-box-binding protein 1 (Homo sapiens), sequence (P17861 whole entry, looked up): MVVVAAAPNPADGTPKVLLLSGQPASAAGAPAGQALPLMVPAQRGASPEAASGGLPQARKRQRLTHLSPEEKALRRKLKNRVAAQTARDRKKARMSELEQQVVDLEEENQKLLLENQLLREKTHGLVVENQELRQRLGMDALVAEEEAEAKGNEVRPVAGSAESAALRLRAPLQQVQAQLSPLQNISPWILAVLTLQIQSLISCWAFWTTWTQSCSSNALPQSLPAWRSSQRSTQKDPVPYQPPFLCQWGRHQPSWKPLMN

Test [12] is described as follows: ATG_GAL4_TRANS: Attagene TRANS-FACTORIAL HepG2 Assay for GAL4 (Internal Marker) (AID 2282976; active means hit-call score of the fitted dose curve at least 0.9, where 1 is the maximum). As to conditions: HepG2 Attagene TRANS GAL4 internal marker reporter. Put shortly: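 RT-PCR/capillary electrophoresis readout of reporter mRNA. HepG2, transient MRTU transfection (GAL4-UAS reporters), 24 h compound exposure. Background-control endpoint, positive direction vs DMSO baseline.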

In test [13] the target is Glucocorticoid receptor (Homo sapiens) (UniProt P04150). The test can be described thus: ATG_GR_TRANS: Attagene TRANS-FACTORIAL HepG2 Assay for human Glucocorticoid Receptor (GR) (AID 2282978; active means hit-call score of the fitted dose curve at least 0.9, where 1 is the maximum;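 further: activators score as hits since higher reporter transcript over DMSO is fitted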). To be noted: HepG2 Attagene TRANS GR reporter, mRNA transcription. Put shortly:
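HepG2 cells transiently transfected with GAL4-UAS reporter units and exogenous GR-Gal4 chimera, dosed 24 h. Reporter mRNA by RT-PCR, FAM labeling, HpaI digest and capillary electrophoresis; gain-of-signal fit versus DMSO.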

For test [14], the target named is Estrogen receptor (Homo sapiens) (UniProt P03372). The test can be described thus: ATG_ERa_TRANS: Attagene TRANS-FACTORIAL HepG2 Assay for human Estrogen Receptor alpha (ERa) (AID 2282970; active means hit-call score of the fitted dose curve at least 0.9, where 1 is the maximum). As to conditions: HepG2 Attagene TRANS ERa GAL4 reporter, mRNA. Put shortly:
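After 24 h of compound treatment, RNA from HepG2 cells bearing transfected GAL4-UAS reporter constructs is converted to cDNA, amplified and fluorescently labelled. Capillary electrophoresis resolves the ERa-linked reporter; DMSO serves as negative control.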

Test [15] deals with Steroid hormone receptor ERR1 (Homo sapiens) (UniProt P11474). Description: ATG_ERRa_TRANS: Attagene TRANS-FACTORIAL HepG2 Assay for human Estrogen-Related Receptor alpha (ERRa) (AID 2282971; active means hit-call score of the fitted dose curve at least 0.9, where 1 is the maximum). To be noted: HepG2 Attagene TRANS reporter, ERRa transactivation. Put shortly:
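Transfected HepG2, 24 h dosing, ERRa-Gal4 chimera driving GAL4-UAS reporter. Readout: reporter mRNA via RT-PCR plus capillary electrophoresis (fluorescence). Positive direction vs DMSO control.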

A short description of test [16]: ATG_TCF_b_cat_CIS: Attagene CIS-FACTORIAL HepG2 Assay for human T-Cell-Factor with beta-catenin (TCF/b-cat) (AID 2282965). To be noted: HepG2 TCF/beta-catenin cis-reporter transcription, actives raise or lower the signal. Put shortly:
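Using capillary electrophoresis as the read-out, labelled reporter cDNA fragments from transiently transfected HepG2 were sized and quantified. Exposure lasted 24 hours; activity in either direction was referenced to DMSO.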

Test [17] in a line: ATG_M_19_TRANS: Attagene TRANS-FACTORIAL HepG2 Assay for M19 Transcription Factor (Internal Marker) (AID 2282974; active means hit-call score of the fitted dose curve at least 0.9, where 1 is the maximum). To be noted: HepG2 Attagene TRANS-FACTORIAL M19 internal marker reporter. Put shortly:
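HepG2 transiently transfected with GAL4-UAS multiplex reporter constructs, exposed 24 h; reporter RNA quantified by RT-PCR, 6-FAM labeling, HpaI digestion and capillary electrophoresis; internal background marker fitted upward versus DMSO.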

Test [18] has as its target Bile acid receptor (Homo sapiens) (UniProt Q96RI1). The test can be described thus: ATG_FXR_TRANS: Attagene TRANS-FACTORIAL HepG2 Assay for Farnesoid X Receptor (FXR) (AID 2282979; active means hit-call score of the fitted dose curve at least 0.9, where 1 is the maximum;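 further: hits raise reporter mRNA above DMSO so AC50 marks FXR activation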). To be noted: HepG2 Attagene TRANS FXR-GAL4 reporter transcription. Put shortly:
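Read-out: fluorescent reporter transcripts quantified by capillary electrophoresis after RT-PCR of total RNA. Source cells were HepG2 transiently carrying chimeric NR-GAL4 plus GAL4-UAS reporter units, dosed 24 h. Activity fitted upward relative to DMSO baseline.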

Steroid hormone receptor ERR1 (Homo sapiens), sequence (P11474 whole entry, looked up, the tested form may be a part): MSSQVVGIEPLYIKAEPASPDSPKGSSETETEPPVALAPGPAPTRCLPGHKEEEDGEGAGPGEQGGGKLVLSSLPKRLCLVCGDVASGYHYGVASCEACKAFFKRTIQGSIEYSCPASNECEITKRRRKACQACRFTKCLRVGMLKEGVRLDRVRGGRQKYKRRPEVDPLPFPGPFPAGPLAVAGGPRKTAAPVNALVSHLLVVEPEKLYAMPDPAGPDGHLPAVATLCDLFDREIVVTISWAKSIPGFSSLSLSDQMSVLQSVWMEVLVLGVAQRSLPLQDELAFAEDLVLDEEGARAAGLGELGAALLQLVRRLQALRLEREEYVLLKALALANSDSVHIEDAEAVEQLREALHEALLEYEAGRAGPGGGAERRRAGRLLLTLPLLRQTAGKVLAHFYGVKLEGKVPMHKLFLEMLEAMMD
Glucocorticoid receptor (Homo sapiens), sequence (P04150 whole entry, looked up, the tested form may be a part): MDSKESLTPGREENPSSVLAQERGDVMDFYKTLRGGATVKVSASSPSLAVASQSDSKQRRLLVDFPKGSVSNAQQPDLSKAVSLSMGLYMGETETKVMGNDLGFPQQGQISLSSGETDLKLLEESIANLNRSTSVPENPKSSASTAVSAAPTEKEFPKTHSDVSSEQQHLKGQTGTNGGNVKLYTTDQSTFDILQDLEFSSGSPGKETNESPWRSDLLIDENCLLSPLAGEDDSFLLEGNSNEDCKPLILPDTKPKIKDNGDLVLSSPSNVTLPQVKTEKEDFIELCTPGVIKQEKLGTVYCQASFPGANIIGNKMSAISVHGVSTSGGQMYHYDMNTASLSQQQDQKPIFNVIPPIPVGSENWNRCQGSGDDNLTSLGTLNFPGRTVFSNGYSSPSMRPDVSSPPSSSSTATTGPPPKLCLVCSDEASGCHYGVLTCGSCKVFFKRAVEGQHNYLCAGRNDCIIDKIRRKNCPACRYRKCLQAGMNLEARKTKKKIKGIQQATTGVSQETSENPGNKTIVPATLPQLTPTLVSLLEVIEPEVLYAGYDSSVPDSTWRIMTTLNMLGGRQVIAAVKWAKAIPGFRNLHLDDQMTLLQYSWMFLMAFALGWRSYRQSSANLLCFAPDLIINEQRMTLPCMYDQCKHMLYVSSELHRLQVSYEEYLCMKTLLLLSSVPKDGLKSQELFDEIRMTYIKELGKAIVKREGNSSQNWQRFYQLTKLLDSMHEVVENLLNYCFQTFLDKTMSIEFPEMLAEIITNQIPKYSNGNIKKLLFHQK
Transcription factor Sp1 (Homo sapiens), sequence (P08047 whole entry, looked up): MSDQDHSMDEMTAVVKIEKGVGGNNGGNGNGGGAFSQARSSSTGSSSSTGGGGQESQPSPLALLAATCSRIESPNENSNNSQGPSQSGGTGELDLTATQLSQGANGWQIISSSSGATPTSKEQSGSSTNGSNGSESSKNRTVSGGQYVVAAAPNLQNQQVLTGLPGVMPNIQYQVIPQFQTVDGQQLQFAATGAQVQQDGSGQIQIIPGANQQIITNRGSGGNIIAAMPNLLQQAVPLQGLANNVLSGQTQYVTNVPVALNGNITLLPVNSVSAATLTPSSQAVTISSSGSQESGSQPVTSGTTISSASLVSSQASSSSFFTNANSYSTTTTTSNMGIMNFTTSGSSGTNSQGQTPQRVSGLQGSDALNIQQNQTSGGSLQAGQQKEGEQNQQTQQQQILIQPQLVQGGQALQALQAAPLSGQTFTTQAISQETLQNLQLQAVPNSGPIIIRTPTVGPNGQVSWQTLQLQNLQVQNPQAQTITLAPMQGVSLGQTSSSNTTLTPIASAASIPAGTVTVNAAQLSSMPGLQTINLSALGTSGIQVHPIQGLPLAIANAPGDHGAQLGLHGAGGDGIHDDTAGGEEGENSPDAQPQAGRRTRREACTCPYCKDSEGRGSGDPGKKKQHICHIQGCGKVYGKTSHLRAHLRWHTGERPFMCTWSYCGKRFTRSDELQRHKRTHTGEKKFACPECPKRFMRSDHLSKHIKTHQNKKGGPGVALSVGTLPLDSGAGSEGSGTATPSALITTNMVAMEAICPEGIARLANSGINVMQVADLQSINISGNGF
Estrogen receptor (Homo sapiens), sequence (P03372 whole entry, looked up, the tested form may be a part): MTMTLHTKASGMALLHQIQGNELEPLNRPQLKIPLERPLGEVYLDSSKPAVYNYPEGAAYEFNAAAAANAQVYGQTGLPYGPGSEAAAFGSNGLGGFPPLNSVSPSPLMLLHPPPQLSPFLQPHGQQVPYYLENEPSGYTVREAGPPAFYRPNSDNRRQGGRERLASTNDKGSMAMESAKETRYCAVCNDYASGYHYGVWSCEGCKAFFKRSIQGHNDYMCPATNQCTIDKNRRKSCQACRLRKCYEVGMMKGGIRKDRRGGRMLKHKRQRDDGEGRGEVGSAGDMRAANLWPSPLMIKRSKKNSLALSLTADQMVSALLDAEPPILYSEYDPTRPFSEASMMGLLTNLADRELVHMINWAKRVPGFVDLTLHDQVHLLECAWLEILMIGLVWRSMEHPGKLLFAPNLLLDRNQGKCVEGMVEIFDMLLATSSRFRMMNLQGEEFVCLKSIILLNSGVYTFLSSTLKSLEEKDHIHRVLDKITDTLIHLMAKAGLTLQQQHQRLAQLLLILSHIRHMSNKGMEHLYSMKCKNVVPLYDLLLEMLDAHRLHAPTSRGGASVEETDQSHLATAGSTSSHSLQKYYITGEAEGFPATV
Nuclear receptor subfamily 1 group I member 3 (Homo sapiens), sequence (Q14994 whole entry, looked up, the tested form may be a part): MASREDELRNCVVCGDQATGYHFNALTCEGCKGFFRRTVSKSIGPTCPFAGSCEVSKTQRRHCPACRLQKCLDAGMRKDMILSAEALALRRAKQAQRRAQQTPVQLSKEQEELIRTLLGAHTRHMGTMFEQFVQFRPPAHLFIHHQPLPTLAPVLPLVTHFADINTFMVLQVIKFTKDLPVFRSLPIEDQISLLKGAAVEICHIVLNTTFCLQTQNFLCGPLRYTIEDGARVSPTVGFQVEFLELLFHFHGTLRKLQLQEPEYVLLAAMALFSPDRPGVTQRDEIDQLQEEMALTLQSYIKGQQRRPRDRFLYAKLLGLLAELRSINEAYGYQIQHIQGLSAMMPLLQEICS
Bile acid receptor (Homo sapiens), sequence (Q96RI1 whole entry, looked up, the tested form may be a part): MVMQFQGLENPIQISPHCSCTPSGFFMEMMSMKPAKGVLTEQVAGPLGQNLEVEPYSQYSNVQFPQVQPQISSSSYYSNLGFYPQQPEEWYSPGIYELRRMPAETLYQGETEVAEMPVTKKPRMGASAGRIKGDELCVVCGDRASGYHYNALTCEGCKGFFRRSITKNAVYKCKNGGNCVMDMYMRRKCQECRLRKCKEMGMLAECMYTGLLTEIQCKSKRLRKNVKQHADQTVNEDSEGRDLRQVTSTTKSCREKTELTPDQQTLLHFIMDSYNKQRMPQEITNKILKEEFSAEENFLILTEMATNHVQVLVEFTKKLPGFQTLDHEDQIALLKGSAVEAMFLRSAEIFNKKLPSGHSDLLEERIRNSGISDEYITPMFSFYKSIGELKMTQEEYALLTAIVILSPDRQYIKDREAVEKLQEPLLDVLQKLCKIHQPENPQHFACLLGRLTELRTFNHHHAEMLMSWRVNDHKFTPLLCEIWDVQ

`Cc1cc(Cl)ccc1OCCCC(=O)O`: the outcome in test [1], in test [2], in test [3], in [4], in test [5] and in test [6] was inactive. Besides, the result in test [7], in test [8], in [9], in [10], in [11] and in test [12] was inactive. In [13], the compound was classed as inactive.

For the compound `C=C(C)C(=O)OCCCCOC(=O)C(=C)C`, the call in [1], in test [2], in test [3], in test [4], in test [5] and in test [6] was inactive. The compound was called inactive in test [7], in test [8], in [9], in [14], in test [15] and in test [11]. For the same compound, the call in test [12] was inactive.

For the compound `CCCCN(CCCCO)N=O`, the outcome in test [1], in [3], in test [4], in test [5], in test [6] and in test [16] was inactive. In addition, the compound was classed as inactive in [7], in [8], in test [9], in test [10], in test [11] and in [12]. In [13], the result was inactive. In addition, the AC50 (commonly the midpoint of the concentration-response curve, whichever way the signal moves) in [14] was 8.41 µM (active).

Turning to `CC(C)(C#N)N=NC(C)(C)C#N`, the result in [1], in [3], in test [4], in test [5], in test [6] and in [16] was inactive. The compound was called inactive in [7], in test [8], in test [9], in test [10], in test [11] and in [17]. In test [13], the compound was called inactive.

Take `c1ccc2c(c1)Oc1ccccc1O2`: the result in test [1], in [2], in test [3], in test [4], in test [5] and in [6] was inactive. Moreover, the compound was classed as inactive in [7], in test [8], in [9], in test [10] and in test [11].

Regarding `CNC(=O)N(C)c1nc2ccccc2s1`, the call in test [1], in [2], in test [3], in test [4], in test [5] and in test [6] was inactive. Also, the compound was called inactive in test [7], in [8], in test [9], in test [10], in [15] and in test [11]. The call in [12], in test [13] and in test [18] was inactive.

Regarding `N#Cc1ccncc1`, the outcome in test [1], in [2], in [3], in test [4], in [5] and in test [6] was inactive. The compound was called inactive in test [7], in [8], in test [14], in [15], in [11] and in [12]. Besides, the outcome in test [13] was inactive.

With `O=CCCl`, the result in test [1], in [3], in [5], in [7] and in test [8] was inactive. For the same compound, the AC50 was 26.6 µM (active) in [4], 182 µM (active) in [6], 32.3 µM (active) in [9] and 24.7 µM (active) in [11].

On to `COc1ccc(N)cc1`, for which the outcome in [1], in test [3], in test [4], in test [5], in test [6] and in test [16] was inactive. Further, the result in test [7], in test [8], in [11], in test [17], in [12] and in test [13] was inactive.

Regarding `COCCl`, the outcome in [2], in [3], in test [4], in test [5], in test [6] and in test [16] was inactive. The call in test [7], in [8], in test [9], in test [15], in test [11] and in test [17] was inactive. For the same compound, the result in [12] and in test [13] was inactive.
